Assay outcomes from PubChem BioAssay.
ATXN2 expr inh = inhibitors of ATXN2 expression; HEK-293 ATXN2-luciferase reporter, luminescence, 24 h; Potency, µM (series often up to 57 µM), without a hit: at the top dose activity change, negative = inhibition, usual class: inhibitors; 360,000 tested, 0.72% active; also: % is scaled to controls: 0 for no effect and ±100 for the full control effect; nearly all actives have a fitted effect of over 55% in size
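ATXN2-luciferase reporter cells (luciferase flanked by upstream and downstream ATXN2 gene portions) were treated 24 h at 37 °C with compounds at up to 57 uM. SteadyGlo luminescence gave expression; GF-AFC fluorescence gave viability.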
TGFb inhibitor = blocks TGF-b signaling. 410,000 tested, 1.2% active. Potency, µM (doses to about 46.1 µM), for the others: top-dose activity, negative = inhibition, usual class: inhibitors. HepG2 CAGA-GFP TGF-b/SMAD3 reporter, GFP fluorescence, 18 h; TGF-beta stimulated, 500 pg/mL final; also: % is scaled to controls: 0 for no effect and ±100 for the full control effect; nearly all actives have a fitted effect of over 65% in size
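Using HEPG2 CAGA-GFP reporter cells at 1000 cells/well, we pinned test compounds, stimulated with recombinant TGF-beta (500 pg/mL final) and measured total well GFP after 18 h.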
TDP1 cell CPT = growth inhibition of DT40 Tdp1-/-;hTDP1 cells with camptothecin (screen for TDP1 inhibitors) | chicken DT40 Tdp1-/-;hTDP1 cells + 20 nM CPT, ATP luminescence, 48 h | AID 686979 | Potency, µM (series often up to 46.2 µM), for inactives: at the top dose activity change, negative = growth inhibition, actives largely listed as inhibitors | 420,000 tested, 12% active; also: % is scaled to controls: 0 for no effect and ±100 for the full control effect; nearly all actives have a fitted effect of over 55% in size
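Chicken DT40 Tdp1-/- cells stably complemented with human TDP1 were seeded at 400 cells/well in medium containing 20 nM camptothecin, exposed to pin-transferred compounds, and grown at 37 °C for at least 48 hr. Viability was read as ATP luminescence.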
TDP1 cell noCPT = qHTS for Inhibitors of human tyrosyl-DNA phosphodiesterase 1 (TDP1): qHTS in cells in absence of CPT; DT40 Tdp1-/- hTDP1 cells, no CPT, ATP luminescence, 48 h; Potency, µM (top dose mostly 46.2 µM), without a hit: top-dose activity change, negative = growth inhibition, hits mostly inhibitors; 420,000 tested, 15% active; AID 686978, 2013; also: % is scaled to controls: 0 for no effect and ±100 for the full control effect; nearly all actives have a fitted effect of over 55% in size
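Compound effects on proliferation are scored in DT40 Tdp1-/-;hTDP1 cells in the absence of CPT. ATP levels (CellTiter-Glo luminescence) are recorded after a ≥48 hr, 37 °C incubation.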
S2 tox = cell viability loss in ATXN counter-screen | S2 cells (HEK-293 line with an ATXN2-luciferase reporter) viability, CellTiter-Fluor protease fluorescence, 24 h | 400,000 tested, 0.49% active | Potency, µM (highest dose often 56.7 µM), hits mostly cytotoxic; also: nearly all actives have a fitted effect of over 40% in size
HepG2 tox = counter-screen for TGF-b inhibitors: cytotoxicity in HepG2 cells | AID 588856 | HepG2 CAGA-GFP viability, ATP luminescence, 18 h | 410,000 tested, 0.76% active | Potency, µM (top dose mostly 46.1 µM), inactives show at the highest dose activity change, negative = cytotoxicity, hits mostly cytotoxic
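HepG2 CAGA-GFP cells (1000/well, DMEM with 1% FBS) received compound, then TGF-beta at 500 pg/mL final, and were incubated 18 hours at 37 degrees C. Viability was read by CellTiter-Glo luminescence. Media-only wells were set as complete cell-killing and DMSO as no toxicity.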
An asterisk follows results filed as active; i = inactive; ? = inconclusive; nt = no result shown; [ ] = remark or other dose. Sampled rows, rich in hits. Any-hit rate of the full collection: about 17%. Calls follow the shape of the dose curve; as a rule, active = well fitted curve in the direction sought with a large enough effect; inconclusive = small, poorly fitted or top-dose-only effect, or another doubt; inactive = no such curve, though single readings can be large; an effect the other way counts as inactive or inconclusive. Potency is read from the fitted curve at half-maximal effect.

SMILES	ATXN2 expr inh	TGFb inhibitor	TDP1 cell CPT	TDP1 cell noCPT	S2 tox	HepG2 tox
Cc1ccnc(NC(=O)c2cccc(S(=O)(=O)N3CCN(c4ccccc4)CC3)c2)c1	-26.7%	0.0%	0.1%	?	i	-5.6%
CC1(C(=O)NCc2cccs2)Cc2c(-c3ccc4c(c3)OCO4)ccnc2O1 (stereo not given)	-31.3%	-22.2%	1.3µM*	2.31µM*	i	2.6%
O=C(c1ccoc1)N1CCCC(N2CCN(c3cccc(Cl)c3)CC2)C1 (stereo not given)	9.5%	0.0%	?	-26.1%	i	-24.3%
Cc1cccc(N2C(=O)CC(n3ccnc3)C2=O)c1C (stereo not given)	-21.7%	-22.0%	-5.3%	7.0%	i	-13.8%
Cc1ccc2nc(-c3cccc(Br)c3)c(Cc3ccccc3C(F)(F)F)n2c1	46.6%	?	-29.3%	?	i	-27.2%
COc1ccc(C(C(=O)NC2CCCC2)N(C(=O)c2snc(C(N)=O)c2N)c2cc(C)ccc2OC)cc1OC (stereo not given)	-24.3%	-0.6%	?	18.4µM*	i	7.0%
CCOC(=O)c1cnc(-n2nc(C)cc2C)nc1NC1CCCC1	?	?	1.3µM*	1.3µM*	?	11.2µM*
CCOCCCNC(=O)c1cc(=O)[nH]c2ccc(S(=O)(=O)N3CCCC3)cc12	5.0%	1.0%	2.3%	0.8%	i	7.1%
OC1(c2cccnc2)CCN(Cc2ccc3c(c2)CN(Cc2cccc4nccnc24)CCO3)CC1	nt	nt	-2.8%[9.04 µM]	-29.1%	i	nt
O=C(COC(=O)CNC(=O)c1ccccc1Cl)NC1CC1	10.1%	1.0%	-4.7%	-0.7%	i	1.3%
C[C@H](NC(=O)[C@H]1N2C(=O)c3ccccc3C2SC1(C)C)C(=O)NCc1ccncc1 (stereo not given in full)	-2.5%	-3.6%	-15.1%	-8.5%	i	-3.3%
Nc1ccccc1C(=O)NNc1c2ccccc2nc2ccccc12	nt	?	?	13µM*	?	-15.7%
COc1ccccc1Cc1c(-c2ccccc2)nc2c(C)cc(Br)cn12	10.5%	?	16.4µM*	16.4µM*	i	-31.4%
CCOC(=O)N1CCC(NC(=O)c2c(C)nn(-c3cccc(C)c3)c2-n2cccc2)CC1	nt	-6.9%	20.6µM*	18.4µM*	nt	-24.9%
Cc1ccc(CNC(=O)C2CCCN(c3nc4ccccc4n4cccc34)C2)cc1 (stereo not given)	nt	-18.1%	?	?	nt	-17.9%
Cc1nn(C)c(C(=O)N/N=C/c2cc3c(cc2Br)OCO3)c1Br	-7.3%	-7.2%	?	18.4µM*	i	1.5%
Cc1cc(F)ccc1NC(=O)Cn1c(=O)ccc2cc(S(=O)(=O)N3CCC(C)CC3)ccc21	-2.1%	-2.6%	-9.1%	-17.2%	i	-7.4%
CC(C)(C)c1ccc(OCC(=O)Nc2cccc(S(=O)(=O)NC3=NCCCCC3)c2)cc1	nt	-25.7%	?	-60.2%	nt	-35.9%
Cc1ccc(C(=O)NCCc2cc3ccc(C)c(C)c3[nH]c2=O)cc1[N+](=O)[O-]	0.0%	-15.4%	10.3µM*	?	i	10.4%
Cc1ccc2nc3cc([N+](=O)[O-])cc([N+](=O)[O-])c3cc2c1	7.52µM*	7.1%	0.461µM*	0.581µM*	7.94µM*	-18.1%
Cc1cccn2c(=O)c(/C=C(\C#N)C(N)=O)c(N3CCN(c4ccccc4)CC3)nc12	nt	?	?	6.51µM*	?	0.8%
Cc1ccc(-n2cnc3cc(C(=O)NCc4ccc(F)cc4)ccc32)c(C)c1	-36.2%	?	20.6µM*	?	?	-14.3%
Cc1cc(C(=O)NCC(=O)OC(C)C(=O)N2CCOCC2)ccc1[N+](=O)[O-] (stereo not given)	3.1%	-0.5%	3.8%	28.3%	i	-14.6%
O=S(=O)(NC1c2cccc3cccc(c23)C1N1CCNCC1)c1ccc(Cl)cc1 (stereo not given)	-17.3%[11.3 µM]	?	13µM*	11.6µM*	?	-63.3%
O=C1/C(=C/c2ccncc2)SC(=S)N1Cc1ccccc1	-31.4%	?	?	16.4µM*	i	-45.6%
SMILES	ATXN2 expr inh	TGFb inhibitor	TDP1 cell CPT	TDP1 cell noCPT	S2 tox	HepG2 tox
COc1ccc(OC)c(C2CC(=O)Nc3ccc4ccccc4c32)c1 (stereo not given)	4.1%	-28.4%	?	?	?	-36.6%
CCN(/C(N)=N/c1nc(C)cc(C)n1)c1ccccc1	-1.8%	0.1%	-30.5%	16.4µM*	i	-17.6%
COc1ccc2oc(-c3cccc(NC(=O)c4cc([N+](=O)[O-])ccc4N4CCOCC4)c3)nc2c1	9.1%	1.5%	13µM*	?	i	-0.7%
COc1ccccc1NS(=O)(=O)c1cccc(C(=O)OCC(=O)NC2CC2)c1	-2.1%	-3.4%	-2.0%	-15.5%	?	7.1%
Cc1ccccc1NC(=O)N(O)C1(C#N)CCCCC1	0.5%	-3.5%	0.3%	4.9%	i	6.6%
OCc1cnc(SCc2ccccc2F)n1Cc1ccc(F)cc1	-0.3%	12.8%	?	?	i	-3.7%
COc1cccc(/C=N/n2c(N)c(S(=O)(=O)c3cccs3)c3nc4ccccc4nc32)c1OC	?	1.6%	7.31µM*	5.8µM*	i	-2.9%
COc1ccc(C(=O)N/N=C/c2c[nH]c3ccccc23)cc1	39.1%	9.9%	0.4%	2.0%	?	-27.8%
CC(C)(C)c1cc(NC(=O)C2(C)CCN2C(=O)C2(c3ccccc3)CC2)no1 (stereo not given)	-0.1%	3.2%	?	20.6µM*	i	0.8%
CN(C)c1ccc(/C=C/c2c([N+](=O)[O-])c(=O)n(C)c(=O)n2C)cc1	-12.7%	-0.3%	1.5%	0.9%	i	-20.7%
CCCCN(C)CCCNC(=O)CN1C(=O)COc2ccc(S(=O)(=O)N3CCOCC3)cc21	2.9%	-9.9%	1.2%	4.2%	?	-4.1%
O=C(Nc1ccc(Oc2ncnc3cc(Cl)ccc23)nc1)Nc1cccc(C(F)(F)F)c1	2.1%	0.0%	0.9%	-3.2%	i	-4.9%
COc1ccc(-c2oc3ccc(-c4cc(OC)c(OC)c(OC)c4)cc3c2-c2ccc(OC)nc2)cc1	-7.7%	14.6%	14.6µM*	11.6µM*	i	10.3%
O=C(CNC(=O)c1ccccc1F)N/N=C/c1cc(Br)ccc1OCc1ccccc1	nt	-25.7%	?	23.1µM*	i	-23.6%
CC(=O)Nc1ccc(S(=O)(=O)N(C)c2ccc(OCC(=O)NCCc3ccccc3F)cc2)cc1	8.0%	3.7%	?	?	i	-47.2%
CC1Cc2ccccc2N1C(=O)CSc1nc2cc3c(cc2cc1C#N)OCO3 (stereo not given)	-13.5%	5.8%	?	?	i	-0.4%
